Hits are enriched below; roughly 2.4% of the tested compounds scored in any of these assays.
NTMT1 inhibitor: NTMT1 methyltransferase inhibition. AID 1645870. Q9BV86. Potency, µM (doses to about 114 µM), hits mostly inhibitors. NTMT1 MTase-Glo SAH luminescence, purified enzyme. hit rate 2.5% among 59,000; note: nearly all actives have a fitted effect of over 65% in size
HTT promoter inh: HTT promoter inhibition | hit rate 0.93% among 48,000 | HEK293 HTT promoter firefly luciferase reporter, 24 h | Potency, µM (doses to about 57.5 µM), usual class: inhibitors; note: nearly all actives have a fitted effect of over 50% in size
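HEK293 Fluc reporter, 2,500 cells/well, 24 h pre-culture; cpds up to 57.5 uM final, 24 h 37 degrees C; Dual-Glo, 10 min RT; normalized vehicle = 0%, zero RLU = -100%.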
HTT-AS promoter: HTT-AS promoter activation; Potency, µM (series often up to 57.5 µM), hits mostly activators; hit rate 0.24% among 48,000; HEK293 HTT-AS promoter firefly luciferase reporter, 24 h; response scale: percent change from vehicle, -100% = no light; note: nearly all actives have a fitted effect of over 55% in size
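HEK293 Fluc reporter, 2,500 cells/well, 24 h pre-culture; cpds up to 57.5 uM final, 24 h 37 degrees C; Dual-Glo, 10 min RT; normalized vehicle = 0%, zero RLU = -100%.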
CLK4 KinaseGlo: confirmation of human CLK4 kinase inhibitors, SAR round 2; hit rate 90% among 90; Potency, µM (top dose mostly 76.9 µM), most hits filed as inhibitors; recombinant Clk4, Kinase-Glo ATP luminescence, 4.5 h; shares compounds with NTMT1 inhibitor
Sfp PPTase inh: inhibits purified B. subtilis Sfp PPTase | shares compounds with NTMT1 inhibitor | purified Sfp PPTase enzyme activity, qHTS | Potency, µM (top dose mostly 114 µM), most hits filed as inhibitors | hit rate 78% among 230
Bsub HM489 growth: Sfp PPTase inhibitors: growth inhibition of B. subtilis HM489 | hit rate 50% among 220 | B. subtilis HM489 (acpS-) growth, BacTiter-Glo, 5 h | shares compounds with NTMT1 inhibitor | AID 540353 | Potency, µM (highest dose often 114 µM), actives largely listed as inhibitors
Sfp gel opt: Sfp PPTase inhibition, gel-based detection; shares compounds with NTMT1 inhibitor; purified Sfp PPTase, gel-based product detection; Potency, µM (titrated, usually from 250 µM), actives largely listed as inhibitors; hit rate 54% among 220; AID 540355
Sfp gel: Sfp phosphopantetheinyl transferase inhibition, gel detection; shares compounds with NTMT1 inhibitor; purified Sfp PPTase, gel-based product detection; Potency, µM (series often up to 250 µM), usual class: inhibitors; hit rate 90% among 45
Sfp inh SAR2: inhibits B. subtilis Sfp PPTase in second SAR round. shares compounds with NTMT1 inhibitor. purified Sfp enzyme, PPTase activity, qHTS. Potency, µM (doses to about 57.1 µM), actives largely listed as inhibitors. hit rate 87% among 230. AID 602370
hGST ctr: counter-screen for Sfp PPTase inhibitors: hGST A1-1 inhibition. Potency, µM (top dose mostly 114 µM), actives largely listed as inhibitors. 55 tested, under 10 active. shares compounds with NTMT1 inhibitor. hGST A1-1 enzyme activity counter-screen, qHTS
HSD17B4 counter: HSD17B4 (human) inhibition, HPGD counter-screen. shares compounds with NTMT1 inhibitor. purified HSD17B4, estradiol/NAD+, NADH fluorescence. Potency, µM (top dose mostly 57.1 µM), hits mostly inhibitors. hit rate 10% among 230
ALDH1A1 counter: ALDH1A1 (human) inhibition, HPGD counter-screen. shares compounds with NTMT1 inhibitor. recombinant ALDH1A1, NADH fluorescence, propionaldehyde/NAD+. Potency, µM (top dose mostly 57.1 µM), hits mostly inhibitors. hit rate 93% among 230. AID 743195
Target sequence (P00352 whole entry, looked up): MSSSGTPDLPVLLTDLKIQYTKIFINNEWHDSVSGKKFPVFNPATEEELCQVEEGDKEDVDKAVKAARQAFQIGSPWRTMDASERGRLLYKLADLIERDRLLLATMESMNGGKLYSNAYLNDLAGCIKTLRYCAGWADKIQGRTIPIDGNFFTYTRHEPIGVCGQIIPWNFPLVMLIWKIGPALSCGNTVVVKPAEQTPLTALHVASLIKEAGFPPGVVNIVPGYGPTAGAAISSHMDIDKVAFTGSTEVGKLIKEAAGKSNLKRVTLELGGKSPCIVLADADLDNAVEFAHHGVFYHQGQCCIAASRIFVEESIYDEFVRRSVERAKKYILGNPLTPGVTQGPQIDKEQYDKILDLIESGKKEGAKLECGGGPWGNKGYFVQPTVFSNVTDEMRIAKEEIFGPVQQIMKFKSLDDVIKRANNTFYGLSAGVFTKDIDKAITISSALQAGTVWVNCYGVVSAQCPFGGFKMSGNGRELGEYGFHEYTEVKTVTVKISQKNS
NNMT counter: blocks human NNMT methyltransferase; shares compounds with NTMT1 inhibitor; NNMT MTase-Glo luminescence, SAH detection; Potency, µM (highest dose often 57.1 µM), hits mostly inhibitors; hit rate 10% among 120; AID 1645878
Numbers stand for hits; . = inactive; ? = inconclusive; / = not tested or not shown; ! = not confirmed by another sample; [ ] = dose if it differs, or a comment. Calls come from the whole dose curve; as a rule, active = well fitted curve in the direction sought with a large enough effect; inconclusive = small, poorly fitted or top-dose-only effect, or another doubt; inactive = no such curve, though single readings can be large; an effect the other way counts as inactive or inconclusive.

SMILES | NTMT1 inhibitor | HTT promoter inh | HTT-AS promoter | others
Cc1ccnc(NC(=S)N2CC3CN(c4ncc(C(F)(F)F)cc4Cl)CC3C2)c1 (stereo not given) | ? | / | / | Sfp PPTase inh=0.58µM;Sfp inh SAR2=1.3µM;hGST ctr=.;HSD17B4 counter=.;ALDH1A1 counter=0.38µM
FC(F)(F)c1cccc(-c2ccc(CNc3nc(-c4ccccc4C(F)(F)F)nc4ccccc34)cc2)c1 | . | / | /
COc1ccc(N2CCN(C(=O)Nc3ccc(Cl)cc3)CC2)cc1 | . | ? | .
O=C(NCCN1CCCC1)c1cc(-c2ccc(CN3CCOCC3)cc2)nc2ccc(F)cc12 | . | / | / | NNMT counter=.
Cn1cc(-c2ccc3nnc(Sc4ccc5nn(C)cc5c4)n3n2)cn1 | . | / | /
C=CC1(C)CC(OC(=O)/C(C)=C\COC(C)=O)C(C(=C)C(=O)O)C(O)C1C(=C)CO (stereo not given) | . | / | /
CCOc1ccc(NC(=O)CN2CCN(S(=O)(=O)c3ccc(OC)cc3)CC2)cc1 | . | . | .
Cc1cc(C)nc(NC(=S)N2CCN(c3ccc(Cl)c(Cl)c3)CC2)c1 | . | / | / | Sfp PPTase inh=2.1µM;Bsub HM489 growth=5.91µM;Sfp gel opt=12µM;Sfp gel=3.02µM;Sfp inh SAR2=0.91µM;hGST ctr=?;HSD17B4 counter=.;ALDH1A1 counter=8.57µM
COc1cccc(C(=O)NCCNc2nc3cc(C)cc(C)c3cc2C#N)c1 | . | / | / | NNMT counter=?
O=C(Nc1ccc(S(=O)(=O)Nc2nccs2)cc1)[C@@H]1CC[C@H](C(=O)c2ccccc2)C1 | . | / | /
Cc1cc(-c2nnc3n2CCCCC3)c(C)n1-c1cccc(C#N)c1 | . | / | / | HSD17B4 counter=.;ALDH1A1 counter=?
C[C@@H](Nc1cc(F)cc(F)c1)c1cc(C(=O)N(C)C)cc2c(=O)cc(N3CCOCC3)oc12 | . | / | /
CC(C)c1cc(CNc2nc(Nc3cc(C4CC4)[nH]n3)cc(N3CCN(C)CC3)n2)on1 | ? | / | / | NNMT counter=.
C/C=C/C=C/C=C/C(=O)O[C@@H]1C=C2COC(=O)[C@]2(O)[C@@]2(C)CCCC(C)(C)[C@H]12 | . | / | / | NNMT counter=.
C/C=C(\C)C(=O)OCC1OC(OC2OC(CO)C(O)C(O)C2O)C(O)C(O)C1O (stereo not given) | . | / | /
CCOc1cc2ncc(C#N)c(Nc3ccc(OCc4ccccn4)c(Cl)c3)c2cc1NC(=O)C=CCN(C)C | . | . | .
O=C(Nc1cc2cc[nH]c2cn1)c1ccccc1 | 22µM! | . | ? | NNMT counter=14µM
CCC(C)C(C(=O)O)N1Cc2c(OCC=C(C)C)c(C)c(OC)c(C(=O)O)c2C1=O (stereo not given) | . | / | /
O=C1CCCC2=C1C(c1cccnc1Br)N=C(Nc1nc3ccccc3o1)N2 (stereo not given) | . | / | /
Cc1c(C(=O)O)[nH]c2c1C(=O)CCC2 | . | / | /
CC1NC(=O)C(Cc2c[nH]c3ccccc23)NC1=O (stereo not given) | . | / | /
O=C(Nc1ccc(Cl)c(S(=O)(=O)N2CCOCC2)c1)c1ccc(S(=O)(=O)N2CCOCC2)cc1 | . | / | /
COc1ccc(C2Nc3ccccc3C(=O)N2Cc2ccc(C(F)(F)F)o2)cc1COc1c(C)cccc1C (stereo not given) | . | / | /
COc1cc(N2CCC(O)CC2)ccc1Nc1nc(Nc2ccccc2S(=O)(=O)C(C)C)c2[nH]cnc2n1 | . | / | / | NNMT counter=?
Cc1nnc(NC(=O)c2ccccc2)s1 | . | . | ?
SMILES | NTMT1 inhibitor | HTT promoter inh | HTT-AS promoter | others
Cc1ccc(-n2c(-c3ccco3)nc3c(cnn3-c3ccc(C)cc3)c2=O)cc1 | . | . | .
COc1cc2c(cc1OC)CN(CCc1ccc(NC(=O)c3cccc4c(=O)c5cccc(OC)c5[nH]c34)cc1)CC2 | 28.2µM! | . | . | NNMT counter=3.98µM
Nc1cccc(OCCn2c(CCNC(=O)C3CCCCC3)nc3ccccc32)c1 | . | / | /
Cc1nc2ccc(Oc3ccc(F)cc3)cc2c(=O)n1C[C@H]1CCCN(C(C)C)C1 | . | / | /
Cc1ccc(CNc2ncnc3ccc(-c4ccc([C@@H](C)O)o4)cc23)o1 | ? | / | / | CLK4 KinaseGlo=0.184µM
O=C1NS(=O)(=O)c2cscc21 | . | / | /
Cn1cc(-c2nc3cnc(N4CCNCC4)nc3n(Cc3ccc(F)cc3)c2=O)c2ccccc21 | / | / | / | CLK4 KinaseGlo=?
Cc1ccnc(NC(=S)N2CCN(c3cccc(N(C)C)c3)CC2)c1 | . | / | / | Sfp PPTase inh=9.37µM;Bsub HM489 growth=37.3µM;Sfp gel opt=1.26µM;Sfp gel=8.5µM;Sfp inh SAR2=5.76µM;hGST ctr=?;HSD17B4 counter=?;ALDH1A1 counter=1.71µM

High-throughput results (PubChem BioAssay)
